# In the library only some 19% were active in any assay of this set; here they are far more common.
# ELG1 DNA repair = ELG1-dependent DNA repair inhibition; HEK293T ELG1-luciferase reporter, luminescence, 16 h; DNA damage induced by 5-fluorouridine; Potency, µM (top dose mostly 46.1 µM), hits mostly inhibitors; hit rate 2.3% among 330,000; AID 504467; also: nearly all actives have a fitted effect of over 55% in size
#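 Cells (2,000 per well) received 5-fluorouridine plus test compound or DMSO and were incubated 16 hr at 37 °C, 5% CO2. Luciferase activity was read by luminescence 30 min after ONE-Glo addition; signal suppression marked inhibition of damage-induced ELG1 function.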
# HT1080 IDH1KD tx = toxicity to HT-1080 IDH1 knockdown cells (counter line); HT-1080 IDH1 knockdown viability, ATP luminescence, 48 h; Potency, µM (doses to about 46.1 µM), hits mostly cytotoxic; hit rate 2% among 360,000
#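 Knockdown cells (IDH1KD HT-1080) received compounds 2 h after plating at 750 cells/well and were kept 48 h at 37 °C in 5% FBS RPMI. A CellTiter-Glo luminescence read gave % activity for curve fitting.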
# HT1080NT lethal = kills 2HG-producing HT-1080-NT fibrosarcoma cells; hit rate 1.6% among 360,000; HT-1080-NT fibrosarcoma viability, CellTiter-Glo ATP luminescence, 48 h; Potency, µM (series often up to 46.1 µM), hits mostly cytotoxic;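 also: NT is the 2HG producing partner of a matched IDH1 knockdown line; nearly all actives have a fitted effect of over 55% in size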
#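 Viability by CellTiter-Glo luminescence after 48 h compound exposure at 37C of HT-1080-NT cells (750/well, RPMI, 5% FBS). % activity scaled between DMSO wells and medium-only wells, then curve-fitted and categorized by curve class.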
# DT40 TDP1 no CPT = qHTS for Inhibitors of human tyrosyl-DNA phosphodiesterase 1 (TDP1): qHTS in cells in absence of CPT; AID 686978, 2013; hit rate 15% among 420,000; Potency, µM (doses to about 46.2 µM), hits mostly inhibitors; DT40 Tdp1-/- hTDP1 cells, no CPT, ATP luminescence, 48 h; also: nearly all actives have a fitted effect of over 55% in size
#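 Seeded 400 DT40-hTDP1 cells/well (vehicle DMSO, no 20 nM CPT); pinned compounds; ≥48 hr at 37 °C; CellTiter-Glo luminescence as viability measure.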
# TDP1 cell CPT = DT40-hTDP1 cell growth loss with CPT. Potency, µM (series often up to 46.2 µM), actives largely listed as inhibitors. chicken DT40 Tdp1-/-;hTDP1 cells + 20 nM CPT, ATP luminescence, 48 h. hit rate 12% among 420,000. AID 686979; also: nearly all actives have a fitted effect of over 55% in size
#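 Cell growth measured by CellTiter-Glo luminescence after a minimum 48 h, 37 C compound exposure with 20 nM CPT in Tdp1-knockout DT40 cells stably expressing hTDP1, seeded 400/well; qHTS titration format.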
# IL-1B inflam inh = inhibitors of inflammasome signaling (IL-1 beta secretion); hit rate 4.7% among 360,000; activity change, % at 57.5 µM; THP-1 LPS/ATP IL-1B secretion, AlphaLISA, 16 h; hits give low values; in the data active = activity change below about -50%; inconclusive = mostly about -30% to -49%
#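 THP-1 cells pretreated 1 hr with compounds (up to 57.5 uM final), then stimulated with LPS (250 ng/mL final) plus ATP (1.25 mM final); secreted IL-1B measured by AlphaLISA after 16 hr, decreased signal indicating inhibition.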
# Numbers stand for hits; n = inactive; u = inconclusive; x = not tested or not shown; [ ] = another dose, or the depositor's remark. Unless noted, calls follow the shape of the dose curve; as a rule, active = well fitted curve in the direction sought with a large enough effect; inconclusive = small, poorly fitted or top-dose-only effect, or another doubt; inactive = no such curve, though single readings can be large; an effect the other way counts as inactive or inconclusive.
SMILES,ELG1 DNA repair,HT1080 IDH1KD tx,HT1080NT lethal,DT40 TDP1 no CPT,TDP1 cell CPT,IL-1B inflam inh
CCOc1ccc(NC(=O)CN(C)C(=O)c2cc(-c3ccc(OC)cc3)nc3ccccc23)cc1OCC,9.2µM,n,n,15µM,u,n
Cc1cc(F)ccc1NC(=O)Cn1c(=O)ccc2cc(S(=O)(=O)N3CCC(C)CC3)ccc21,x,x,x,n,n,x
COc1ccc([N+](=O)[O-])cc1/C=N/Nc1nc(N2CCCCC2)nc(N2CCCCC2)n1,u,n,n,u,u,n
Cc1ccc(CNC(=O)C2CCC(=O)N(C3CC3)C2)cc1 (centres undefined),u,n,n,n,n,n
COc1cccc(-c2coc3c(C)c4oc(=O)c(CCC(=O)O)c(C)c4cc23)c1,n,u,u,u,n[9.04 µM],-60
O=C(C[n+]1csc2ccccc21)c1ccc(O)c(O)c1,x,x,x,16µM,u,x
CC(=O)c1sc2nc(-c3cccs3)ccc2c1N,u,n,n,n,n,n
COc1nc(N/N=C/c2ccc(-c3ccccc3[N+](=O)[O-])o2)nc(N2CCOCC2)n1,u,n,n,u,u,n
C/C(=N\NC(=S)Nc1ccc(C)cc1)c1cccc(N)c1,n,n,n,u,u,n
CN(C)C(=O)C(OC(=O)c1ccc2c(c1)CCCC2)c1ccccc1 (centres undefined),n,n,n,21µM,u,n
Cc1cc(NC(=O)Cc2ccccc2[N+](=O)[O-])no1,n,n,n,u,u,n
COC(=O)COc1ccc(-c2ccc(F)cc2)cc1C=O,n,n,n,u,u,n
C=C1CCC[C@]2(C)C[C@H]3OC(=O)C(CNCC(C)C)[C@H]3CC12 (some centres undefined),n,u,u,16µM,u,-69
Clc1ccc2nccnc2c1,x,x,x,0.794µM,1µM,x
Cc1ccc(NC(=S)C2=C(O)c3ccccc3N(C)S2(=O)=O)cc1,n,n,n,20.6µM,u,n
COc1ccc(NC(=O)CN(C)C(=O)c2cc(-c3ccc(Cl)cc3)nc3ccccc23)cc1,u,n,n,21µM,u,n
COc1ccc(NC(=O)C2(C)CCN2Cc2ccc(OC(F)(F)F)cc2)cc1OC (centres undefined),x,n,n,u,23µM,n
CCC1CN(C(=O)N2CCC(C(=O)N3CCN(c4cccc(C)c4C)CC3)CC2)c2ccccc2O1 (centres undefined),x,x,x,5.8µM,7.3µM,x
CCCN(CC(=O)Nc1ccccc1C)C(=O)c1ccc(N2CCCC2=O)cc1,n,n,n,n,n,n
COC(=O)c1cc(S(=O)(=O)N2CCN(c3cccc(Cl)c3)CC2)c[nH]1,n,n,n,n,n,n
C=CCN1CCN(C(c2ccccc2)c2nnnn2CCC(C)C)CC1 (centres undefined),n,u,n,6.51µM,6.51µM,n
CC1CCN(S(=O)(=O)c2ccc3[nH]ccc3c2)CC1,x,x,x,n,u,x
CCN(C(=O)COC(=O)c1ccc(N2C(=O)c3ccccc3C2=O)cc1)C1CCS(=O)(=O)C1 (centres undefined),n,n,n,n,n,n
S=C(NCC1CCCO1)N1CCc2ccccc2C1 (centres undefined),u,n,n,n,n,n
c1ccc2c(c1)oc1c(-c3cccc4nccn34)cccc12,x,u,u,u,13µM,n
Cc1ccc(O)c(CNCCNCc2cc(C)ccc2O)c1,n,u,u,13µM,10µM,n
Cc1ccc(C(=O)c2oc3ccccc3c2NC(=O)c2cc(-c3cc(C)ccc3O)n[nH]2)cc1,u,n,n,13µM,16µM,n
Cc1ccc(CN2CCN(Cc3cnc(N4CCOCC4)s3)CC2CCO)cc1 (centres undefined),u,n,n,u,n,n
COc1cc(/C=N/Nc2snc(SC)c2C#N)ccc1O,u,3.2µM,u,3.2µM,4µM,n
CCCCn1c(N)c(N(CC(C)C)C(=O)CSCc2ccc(Cl)c(Cl)c2)c(=O)[nH]c1=O,n,n,n,n,n,-56

# Screening data from PubChem.
